Sfp PPTase inh: blocks B. subtilis Sfp PPTase activity | Biochemical Sfp PPTase activity, qHTS | 310,000 compounds, 3.5% hits | Potency, µM, inactives show largest response in the series, negative = inhibition, most hits filed as inhibitors;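 further: the enzyme is Sfp with the accession as filed and its product quenches rhodamine fluorescence; 0% = enzyme reaction without inhibitor and -100% = no enzyme wells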
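Fluorescence-quenching assay: 15 nM Sfp-PPTase preincubated 15 min at room temperature with compound, then 5 uM rhodamine-CoA and 12.5 uM BHQ-2-labelled YbbR peptide added. Fluorescence (ex 525/em 598 nm) read at start and after 30 min; difference gives rate.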
BAZ2B inh: BAZ2B (human) inhibition | Q9UIF8 | AlphaScreen BAZ2B-H3K14Ac peptide displacement | AID 504333 | 360,000 compounds, 4.4% hits | Potency, µM (top dose mostly 114 µM), inactives show top-dose activity change, negative = inhibition, actives largely listed as inhibitors; further: on the % scale 0 is the no-effect control and ±100 the full control effect; nearly all actives have a fitted effect of over 60% in size
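AlphaScreen luminescence quantifies BAZ2B engagement of H3K14Ac peptide; the protein and biotinylated peptide are both at 50 nM final, buffer PBS pH 7.4 with 0.01% Tween-20, all steps at room temperature.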
HP1b binding inh: inhibitors of HP1-beta chromodomain binding to methylated histone tails; AlphaScreen HP1-beta / biotin-H3K9me3 peptide binding; Potency, µM (highest dose often 114 µM), inactives show at the top dose activity change, negative = inhibition, hits mostly inhibitors; 390,000 compounds, 0.56% hits; AID 540317; further: nearly all actives have a fitted effect of over 70% in size
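HP1-beta protein (50 nM final) preincubated 30 min at room temperature with biotinylated H3(1-18)K9me3 peptide (50 nM) in PBS pH 7.4, 0.01% Tween-20, then compound added for 30 min. AlphaScreen streptavidin donor/nickel chelate acceptor beads (10 ug/mL final), 30 min dark, luminescence read.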
PLK1 PBD inh: PLK1 (human) polo-box domain binding inhibition | P53350 | Plk1 PBD binding of FITC phosphopeptide, fluorescence polarization | Potency, µM, without a hit: max response, negative = inhibition, hits mostly inhibitors | 360,000 compounds, 2.8% hits | AID 720504; further: series mostly up to about 57 µM; on the % scale 0 is the no-effect control and ±100 the full control effect; nearly all actives have a fitted effect of over 65% in size
Target sequence (P53350 whole entry, looked up, the tested form may be a part): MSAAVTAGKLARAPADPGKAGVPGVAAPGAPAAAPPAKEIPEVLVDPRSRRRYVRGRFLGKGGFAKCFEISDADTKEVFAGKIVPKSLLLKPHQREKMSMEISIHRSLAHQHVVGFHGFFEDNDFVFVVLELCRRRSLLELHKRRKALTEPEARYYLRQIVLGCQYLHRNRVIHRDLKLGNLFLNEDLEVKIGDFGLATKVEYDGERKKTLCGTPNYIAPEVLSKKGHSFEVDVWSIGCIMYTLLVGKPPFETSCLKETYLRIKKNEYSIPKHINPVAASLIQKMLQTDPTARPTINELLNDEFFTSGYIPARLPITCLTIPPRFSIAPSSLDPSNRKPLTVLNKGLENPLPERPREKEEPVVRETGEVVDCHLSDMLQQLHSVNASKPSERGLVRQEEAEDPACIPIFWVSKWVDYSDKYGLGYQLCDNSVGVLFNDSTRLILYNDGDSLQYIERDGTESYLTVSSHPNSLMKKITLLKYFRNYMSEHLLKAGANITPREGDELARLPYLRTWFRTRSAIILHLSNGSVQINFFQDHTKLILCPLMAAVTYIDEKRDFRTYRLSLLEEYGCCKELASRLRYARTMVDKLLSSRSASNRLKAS
G9a inh: G9a (human) methyltransferase inhibition; G9a H3K9 monomethylation, AlphaScreen, 2 h; Q96KQ7; Potency, µM (highest dose often 102 µM), for the others: at the highest dose activity, negative = inhibition, hits mostly inhibitors; 350,000 compounds, 8.8% hits; further: on the % scale 0 is the no-effect control and ±100 the full control effect; nearly all actives have a fitted effect of over 75% in size
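Using a bead-based AlphaScreen, monomethylated H3K9 product from 2 h room-temperature reactions (G9a 20 nM, peptide 500 nM, SAM 20 uM) was detected with 0.5 ug/mL rabbit anti-H3K9me1 antibody.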
JMJD2A Tudor inh: blocks the human JMJD2A Tudor domain; Potency, µM (titrated, usually from 114 µM), inactives show at the top dose activity change, negative = inhibition, most hits filed as inhibitors; AlphaScreen JMJD2A-Tudor / H3K4me3 peptide binding; AID 504339; 390,000 compounds, 4.4% hits; O75164; further: on the % scale 0 is the no-effect control and ±100 the full control effect; nearly all actives have a fitted effect of over 50% in size
* = called active by the depositor; ? = inconclusive; / = not tested or not shown; ! = repeats disagree; [ ] = remark or other dose. Compounds with a hit are over-represented: about 12% of the library has one in this group of screens. The call rests on the fitted dose curve; in most records, active means well fitted curve in the direction sought with a large enough effect; inconclusive means small, poorly fitted or top-dose-only effect, or another doubt; inactive means no such curve, though single readings can be large; an effect the other way counts as inactive or inconclusive. Potency means the concentration at half of the fitted maximal effect.

SMILES | Sfp PPTase inh | BAZ2B inh | HP1b binding inh | PLK1 PBD inh | G9a inh | JMJD2A Tudor inh
O=C(O)CC(O)(CC(=O)O)C(=O)O | 4% | / | 6% | -1% | -3%[2.33 µM] | 79µM*
CC(=O)OC1C(=O)[C@]2(C)C(O)CC3OC[C@]3(OC(C)=O)C2[C@@H](OC(=O)c2ccccc2)[C@]2(O)CC(O)C(C)=C1C2(C)C (some centres not stated) | -4% | / | / | / | / | /
O=C(OCCCCN1C(=O)c2ccccc2C1=O)c1ccc(Br)o1 | 15% | -2% | 24% | -22% | 28%[59 µM] | 17%[57.1 µM]
CN1Cc2c(ccc3c2OCO3)[C@@H]2[C@@H](O)Cc3cc4c(cc3[C@@H]21)OCO4 | 10% | / | / | / | 21%[21.5 µM] | /
c1cnc(N2CCNCC2)nc1 | -30% | ? | 43% | -17% | 18µM* | ?
O=c1[nH]c2ccccc2o1 | -4% | -4% | 22% | -13% | -45% | 32µM*
CC(C)C1C(=O)O[C@@H]2CCN3CC=C(COC(=O)[C@](C)(O)[C@]1(C)O)[C@H]23 (some centres not stated) | 23% | / | / | / | / | /
COc1ccc(C(C)=O)cc1CC(C(=O)c1ccc(C)c(C)c1)N(C)C (configuration not stated) | 5% | -29% | 39% | -6% | -6%[59 µM] | -10%
C[n+]1cccc(C(=O)N/N=C/c2ccc3c(c2)OCO3)c1 | -16% | 50µM* | 3% | -1% | ? | -4%
CCOC(=O)[C@]12Cc3cc(OC)ccc3[C@H]1N(CCC(=O)OC)C(=O)c1cc(OC)ccc12 | / | / | / | 13µM* | / | /
CCC(C)c1ccc(N2C(=O)NC(=O)/C(=C/c3cccn3CCOc3ccc(C)cc3)C2=O)cc1 (configuration not stated) | 12% | -9% | 23% | -27% | 27%[59 µM] | -25%
CCCCCCCCOC(=O)c1ccccc1C(=O)OCCCCCCCC | -10% | / | / | / | 111%[59 µM] | /
c1ccc(C(c2ccccc2)N2CCN(c3ccc4ccccc4n3)CC2)cc1 | 2% | -5% | 106% | -1% | 9% | 35%
CC[C@H](/C=C/[C@@H](C)[C@H]1CC[C@H]2C3CC=C4C[C@@H](O)CC[C@]4(C)C3CC[C@]12C)C(C)C (some centres not stated) | 34% | / | / | / | / | /
CCN(CC)S(=O)(=O)c1cccc(N=Nc2c(O)n(CC)c(=S)n(CC)c2=O)c1 | 12% | ? | ? | ? | ? | 20µM*
Cc1nc2ccc(P(=O)(O)O)cc2s1 | -81% | ? | / | / | 45µM* | /
CN(CCOc1ccc(C=C2C(=O)NC(=O)NC2=O)cc1)c1ccccn1 | 79µM* | -23% | 20% | 3µM* | 45µM* | ?
O=C1CC(O)(CF)CCO1 (configuration not stated) | 6% | / | / | / | / | /
N[C@@H](Cn1ccc(=O)c(O)c1)C(=O)O | / | / | / | / | 10µM* | /
CN(C)C(=S)SSC(=S)N(C)C | 3.5µM*! | -33% | 22% | 0.34µM* | 1.3µM* | -13%
O=P(O)(O)CCCl | 2% | / | / | / | / | /
O=C(CCC1N=C2c3ccccc3N=C(SCc3cccc(Cl)c3)N2C1=O)N1CCN(c2ccccc2)CC1 (configuration not stated) | / | -27% | 15% | / | ? | -31%

Screening data as filed in PubChem.
